High-throughput results from PubChem BioAssay.
Nrf2 block: inhibitors of Nrf2 signaling. 2.1% of 360,000 active. Potency, µM (doses to about 46 µM), for the others: top-dose activity change, negative = inhibition, most hits filed as inhibitors. A549 ARE-Fluc reporter, luciferase luminescence, 18-24 h. AID 504444; note: % is set by controls: 0 for no effect and ±100 for the full control effect; nearly all actives have a fitted effect of over 60% in size
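Reporter: ARE-Fluc in A549. Exposure: 18-24 h, 37 °C, 5% CO2, 5% FBS OPTI-MEM. Readouts: fluorescent cytotoxicity (CellTiter-Fluor), then luminescent Nrf2 signal after BugLite.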
Rango release inh: inhibition of RanGTP-driven Rango-importin beta dissociation. O95149+P62826. Biochemical FRET Rango-importin beta, RanGTP-induced dissociation. Potency, µM (highest dose often 46.1 µM), for the others: top-dose activity change, negative = inhibition. 0.071% of 340,000 active; calls by dose curve; note: % of control where 0% means no effect; nearly all actives have a fitted effect of over 45% in size
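Rango FRET biosensor (snurportin-1 IBB flanked by N-terminal EYFP and C-terminal CFP10) at 0.1 uM, with 0.25 uM importin beta in PBS, 1mM DTT, 0.02% Tween-20, 0.1% BSA. 0.6 uM Ran, 2mM GTP and 0.2 uM RCC1 were then added for 45 min at room temperature. Inhibition read as loss of FRET rise.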
Nrf2 ARE act: activators of Nrf2 (ARE) signaling. 0.31% of 410,000 active. AID 624171. Potency, µM (doses to about 46.1 µM), inactives show at the highest dose activation, most hits filed as activators. AREc32 ARE-luciferase reporter (MCF7-derived line), luminescence, 24 h; note: % of control where 0% means no effect; nearly all actives have a fitted effect of over 65% in size
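Steps: seed AREc32_Fluc cells (1000/well, 5% FBS OPTI-MEM); incubate overnight at 37 deg C; add 23 nL compound; incubate 24 hr; add Steady-Glo; hold 30 min RT; read luminescence.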
A549 viability: kills or reduces viability of A549 cells in Nrf2 counter-screen | A549 ARE-Fluc cells, CellTiter-Fluor viability, 18-24 h | Potency, µM (doses to about 46 µM), for the others: at the top dose activity change, negative = cytotoxicity, most hits filed as inhibitors | 0.16% of 390,000 active | AID 504648; note: % is set by controls: 0 for no effect and ±100 for the full control effect
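A549 ARE_Fluc cells in 5% FBS OPTI-MEM were exposed to compounds in concentration-response for 18-24 h at 37 deg C. Viability was read by CellTiter-Fluor fluorescence (Ex 405/Em 525) after 30 min, before the luciferase read.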
Rango-impB inh: Rango-importin beta binding inhibition; Rango CFP/YFP FRET sensor + importin beta, 45 min; Potency, µM (titrated, usually from 92.2 µM), for inactives: top-dose inhibition of complex formation; 0.031% of 340,000 active; calls by dose curve;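 note: 0% = DMSO wells and 100% = buffer wells lacking importin beta; nearly all actives have a fitted effect of over 15% in size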
Target sequence (Q14974 whole entry, looked up): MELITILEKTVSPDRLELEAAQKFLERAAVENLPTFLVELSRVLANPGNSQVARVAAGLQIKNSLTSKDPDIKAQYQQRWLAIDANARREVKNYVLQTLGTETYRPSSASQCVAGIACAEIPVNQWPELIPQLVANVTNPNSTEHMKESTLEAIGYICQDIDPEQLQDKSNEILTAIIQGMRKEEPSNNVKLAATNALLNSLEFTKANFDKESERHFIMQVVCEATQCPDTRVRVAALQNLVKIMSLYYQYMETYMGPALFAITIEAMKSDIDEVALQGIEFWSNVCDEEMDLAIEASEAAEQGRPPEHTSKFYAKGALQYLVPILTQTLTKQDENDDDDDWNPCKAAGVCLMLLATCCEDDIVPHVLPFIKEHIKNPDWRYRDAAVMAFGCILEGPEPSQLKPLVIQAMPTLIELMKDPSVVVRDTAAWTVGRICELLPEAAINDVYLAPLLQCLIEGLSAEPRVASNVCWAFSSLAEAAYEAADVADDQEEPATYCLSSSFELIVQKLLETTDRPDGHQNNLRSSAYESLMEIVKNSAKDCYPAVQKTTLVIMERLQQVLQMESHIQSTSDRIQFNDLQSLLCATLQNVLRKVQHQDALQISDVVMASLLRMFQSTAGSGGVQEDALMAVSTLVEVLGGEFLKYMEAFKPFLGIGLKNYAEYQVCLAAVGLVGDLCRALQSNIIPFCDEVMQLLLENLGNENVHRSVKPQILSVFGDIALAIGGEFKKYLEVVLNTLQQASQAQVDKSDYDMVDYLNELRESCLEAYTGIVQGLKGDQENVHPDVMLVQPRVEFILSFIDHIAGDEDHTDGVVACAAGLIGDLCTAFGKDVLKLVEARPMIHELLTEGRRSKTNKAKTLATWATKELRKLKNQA
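Inhibition scored from the CFP 486 nm/YFP 530 nm FRET ratio 45 min after adding 0.125 microM importin beta to 50 nM Rango biosensor preincubated 5 min with compound (room temperature, PBS with DTT, Tween-20, BSA). No-importin wells as positive control.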
* hit, by the source's call; ? = inconclusive; . = not tested or not shown; [ ] = another dose, or the depositor's remark. Rows were chosen to be rich in hits. Some 2.3% of all compounds tested hit in one or more screens of this group. Unless noted, calls come from the whole dose curve; as a rule, active = well fitted curve in the direction sought with a large enough effect; inconclusive = small, poorly fitted or top-dose-only effect, or another doubt; inactive = no such curve, though single readings can be large; an effect the other way counts as inactive or inconclusive. Potency is the fitted concentration of half-maximal effect.

SMILES	Nrf2 block	Rango release inh	Nrf2 ARE act	A549 viability	Rango-impB inh
CCCCCC(=O)O[C@]1(C(C)=O)CC[C@H]2[C@@H]3CCC4=CC(=O)CC[C@]4(C)[C@H]3CC[C@@]21C	20.6µM*	6.1%	3.7%	?	-2.2%
CC(=O)N1CCc2cc(Br)cc(S(=O)(=O)CCC(=O)N3CCN(c4ccccc4Cl)CC3)c21	-0.4%[9.27 µM]	.	0.1%	0.0%	.
Cc1ccc(-c2noc(-c3ccc(NCc4cccnc4)c([N+](=O)[O-])c3)n2)cc1	-13.5%	.	6.5%	3.4%	.
COc1cc(C(=O)/C=C/c2cccnc2)c([N+](=O)[O-])cc1OC	18.4µM*	3.8%	-4.3%	?	6.7%
CN(C)CCNS(=O)(=O)c1ccc(N2CCc3ccccc32)c([N+](=O)[O-])c1	-16.7%	-4.5%	5.5%	-11.1%	0.0%
Cc1ccc2c(c1)[C@H]1[C@H](CO2)[C@H](c2ccccc2)[C@]2(C)C(=O)N(C)CC(=O)N12	20.6µM*	7.4%	1.7%	-6.8%	-1.6%
O=C1C(Nc2ccccc2)=C(N2CCCCC2)C(=O)c2ccccc21	-10.4%	-18.4%	-1.5%	-6.5%	-3.0%
CCc1c(C)nc2ncnn2c1N1CCC(C(=O)Nc2ccc(C)cc2)CC1	13µM*	-3.1%	3.4%	-1.4%[1.84 µM]	-0.2%
Cc1ccc(/C(N)=N/OC(=O)c2cccc(F)c2)cc1	.	-13.9%	11.2µM*	11.1%	-3.7%
COc1ccc(OC)c(S(=O)(=O)Nc2cc(OC)c(Cl)cc2OC)c1	?	-5.7%	0.3%	1.3%[1.84 µM]	-0.3%
Fc1cccc(Cc2c(-c3ccco3)nc3c4ccccc4ccn23)c1	.	.	5.01µM*	.	.
O=C(Nc1nc2ccc(F)cc2s1)c1ccc([N+](=O)[O-])o1	.	.	3.16µM*	.	.
COc1ccc(C2c3c(n(CCCc4ccccc4)cnc3=N)Oc3ccc4ccccc4c32)cc1OC (centres undefined)	-2.9%	.	.	-12.6%	.
COc1ccc(C(=O)Oc2c(CN3CCOCC3)cc(Cl)c3cccnc23)cc1	-1.1%	2.2%	17.1%	-16.5%	-1.1%
CCOC(=O)c1c(C)oc2nc(C)nc(N3CCN(c4ccccc4)CC3)c12	23.1µM*	.	-0.9%	-5.5%	.
CC(C)NC(=O)Cn1c(SCC(=O)NC2CCCC2)nc2ccccc21	7.0%	1.5%	0.2%	-6.4%	-2.7%
CC(C)CN(C(=O)COC(=O)c1ccc([N+](=O)[O-])s1)c1c(N)n(Cc2ccccc2)c(=O)[nH]c1=O	-0.5%	-8.3%	15.8%	-0.7%	2.1%
CCc1c(C)nc2ncnn2c1Nc1ccc(C(C)=O)cc1	6.5%	0.3%	3.3%	-1.2%	-0.2%
O=C(NCc1cccnc1)/C(=C/c1ccc(-c2ccc(Cl)cc2)o1)S(=O)(=O)c1ccccc1	20.6µM*	-7.8%	?	?	?
CCCCC(=O)NC1CC(=O)N(c2ccc3c(c2)OCCO3)C1 (centres undefined)	.	.	-1.2%	2.5%	.
O=C(CCl)N1c2ccccc2SCC1c1ccccc1 (centres undefined)	25.9µM*	2.4%	-1.3%	?	-0.7%
CCn1c(C(=O)N2CCC(C(=O)N3CCN(c4cccc(C)c4C)CC3)CC2)cc2sccc21	20.6µM*	.	-2.1%	-19.8%	.
O=C(NC(O)C(=O)c1ccc(F)cc1)c1ccc(F)cc1 (centres undefined)	0.0%	5.8%	-0.1%	-3.9%	0.2%
Cc1ccc(NC(=S)NNc2ncc(C(F)(F)F)cc2Cl)cc1	23.1µM*	2.2%	-2.7%	-5.4%	2.5%
CCCn1c(CC)nc([N+](=O)[O-])c1S(=O)(=O)c1ccccc1	20.6µM*	-1.7%	-2.6%	?	0.0%
SMILES	Nrf2 block	Rango release inh	Nrf2 ARE act	A549 viability	Rango-impB inh
COc1ccc(CCNC(=O)Cn2cc(S(=O)(=O)Cc3cccc(Cl)c3)c3ccccc32)cc1OC	20.6µM*	.	0.9%	?	.
COc1ccc(OC2CCN(S(=O)(=O)c3ccc(OC)c(OC)c3)CC2)cc1	16.4µM*	-10.1%	-0.1%	-15.5%	?
CC(C)N(C(=O)N1CCN(c2ccnc3cc(Cl)ccc23)CC1)C(C)C	9.2µM*	-7.7%	3.4%	-3.6%	0.2%
CC1(C)SC2C(C(=O)O)N=C(Cc3ccccc3)N2C1C(=O)O (centres undefined)	-19.3%	15.2%	-1.1%	4.2%	1.2%
COc1cc(C(=O)Nc2nc3c(s2)Cc2c(Br)ccc(OC)c2-3)cc(OC)c1OC	?	.	0.4%	-16.0%	.
Fc1cccc(Cc2c(-c3cccc(Cl)c3)nc3c4ccccc4ccn23)c1	.	.	13.6%	.	.
COc1ccc2c(c1)O/C(=C\c1ccco1)C2=O	4.4%	?	?	-1.1%	?
COC(=O)c1ccc2nc(-c3cccc(Cl)c3)c(Cc3cccc(Cl)c3)n2c1	.	.	17.1%	.	.
CCC(=O)/C=C1/Sc2ccccc2N1CC	.	0.5%	0.1%	-0.8%	-4.3%
O=C(c1sc2ccccc2c1Cl)N(Cc1ccco1)C1CCS(=O)(=O)C1 (centres undefined)	.	18.4µM*	-0.6%	1.9%	?
CCn1ccc2cc(OC)ccc2c1=S	-13.0%	21.2%	3.4%	-13.5%	2.8%
COC(=O)c1ccccc1NC(=O)C1=CC(c2ccc(C)cc2)=NS(=O)(=O)N1C	18.4µM*	.	0.1%	-11.5%	.
Cc1ccc(-c2cc(C(=O)Nc3cccc(S(=O)(=O)N(C)C)c3)c3ccccc3n2)o1	-13.5%	14.6µM*	3.4%	0.6%	?
Cc1c(Cl)cccc1NS(=O)(=O)c1cc2c(cc1Cl)CCC(=O)N2	?	.	.	-1.9%	.
CCCCCCCCCCn1ccc(=N)cc1	14.6µM*	4.4%	2.4%	-28.0%	4.5%
Cc1ccc(C2C=C(c3ccccc3)Nc3nc(NS(=O)(=O)c4ccc(C)cc4)nn32)cc1 (centres undefined)	.	.	-0.6%	6.0%	.
CS(=O)(=O)N1CCN(c2ccnc3cc(Cl)ccc23)CC1	-14.7%	2.2%	2.4%	4.6%	-0.2%
O=C1CCc2cc(S(=O)(=O)Nc3ccc(Cl)cc3)ccc2N1	?	.	.	-5.1%	.
COc1ccc(CN(CC2CCC(C(=O)O)CC2)C(=S)Nc2ccc(C)c(Cl)c2)cc1 (centres undefined)	?	16.8%	-0.2%	-7.2%	4.8%
COc1ccc(NC(=O)c2c(C)nn(Cc3ccccc3)c2Cl)cc1S(=O)(=O)N1CCOCC1	20.6µM*	2.2%	1.5%	-18.0%	2.6%
O=C(c1ccc2c(c1)OCO2)N(Cc1ccco1)C1(C(=O)NC2CCCCC2)CCCCC1	18.4µM*	2.2%	2.9%	?	1.4%
Cc1nnsc1S(=O)c1ccc(Cl)cc1 (centres undefined)	-25.7%	-2.0%	?	11.8%	-4.0%
Cc1cccn2cc(CNS(=O)(=O)c3ccc4ccccc4c3)nc12	13µM*	6.6%	0.0%	-7.1%	0.5%
Cc1ccc(OCCN2CCN(C(=O)CCC(=O)Nc3nnc(C(C)C)s3)CC2)cc1	11.6µM*	-0.7%	3.6%	?	1.0%
